# Source: PubChem BioAssay (several laboratories)
# Pf gametocyte = inhibitors of late stage P. falciparum gametocyte viability. inhibition, % at 10.9 µM. P. falciparum stage V gametocytes, ATP luminescence, 24 h. hit rate 0.065% among 150,000;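 active = inhibition above the mean plus 3 SD of compounds within the control limits, set per campaign, cut at about 38% in these data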;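 also: 0% = DMSO wells and 100% = medium only without gametocytes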
# MEKK2wt PB1 HTS = raises or lowers MEK5 binding to wildtype human MEKK2 PB1 domain; Q9Y2U5; binding response (% of control), % at 10 µM; bead flow cytometry, Alexa488-MEK5 binding to MEKK2 WT; actives lie on both sides; AID 1531; hit rate 1.1% among 290,000; in the data active = binding response below about 67% or above about 130%
# MEKK3 PB1 HTS = MEKK3-MEK5 PB1 interaction, increase or decrease | Q99759 | bead-based flow cytometry, Alexa488-MEK5 binding to MEKK3; actives lie on both sides; 0 = blocked by unlabeled MEK5, 100 = vehicle | binding response (% of control), % at 10 µM | hit rate 1.4% among 290,000;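 active = binding response more than 3 SD above or below the average of its plate-row segment, actives on both sides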;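 also: Alexa488 bead fluorescence after subtracting the streptavidin-only scavenger bead signal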
# Target sequence (Q99759 whole entry, looked up): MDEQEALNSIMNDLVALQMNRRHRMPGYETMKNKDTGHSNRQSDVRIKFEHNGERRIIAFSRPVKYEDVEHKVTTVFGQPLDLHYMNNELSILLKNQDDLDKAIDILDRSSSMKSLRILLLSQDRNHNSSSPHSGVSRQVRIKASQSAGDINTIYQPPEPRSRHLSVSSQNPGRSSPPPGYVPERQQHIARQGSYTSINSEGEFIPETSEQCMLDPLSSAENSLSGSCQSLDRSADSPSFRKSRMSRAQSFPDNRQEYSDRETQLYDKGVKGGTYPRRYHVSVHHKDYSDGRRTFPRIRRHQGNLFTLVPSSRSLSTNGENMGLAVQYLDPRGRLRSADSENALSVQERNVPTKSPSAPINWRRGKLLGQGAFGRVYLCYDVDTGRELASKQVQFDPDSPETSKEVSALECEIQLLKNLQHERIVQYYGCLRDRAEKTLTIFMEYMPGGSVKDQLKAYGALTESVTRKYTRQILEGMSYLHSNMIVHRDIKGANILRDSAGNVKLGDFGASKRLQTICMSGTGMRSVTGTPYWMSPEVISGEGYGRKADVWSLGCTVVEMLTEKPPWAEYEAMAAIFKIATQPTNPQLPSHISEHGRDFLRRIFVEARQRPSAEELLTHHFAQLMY
# MEKK2mut PB1 HTS = signal of MEK5 binding to mutant human MEKK2 PB1 domain | AID 1530 | hit rate 0.35% among 290,000 | bead flow cytometry, Alexa488-MEK5 binding to MEKK2 mutant | percent response, % at 10 µM; in the data active = percent response above about 24%, passing the limit was not always enough
# Arbovirus inh = arbovirus infection inhibition; arbovirus infection cell-based antiviral screen; inhibition, % at 10 µM; hit rate 0.37% among 200,000; AID 1251; in the data active = inhibition above about 30%
# MEKK2wt confirm = raises or lowers MEK5 binding to wildtype human MEKK2, retest; shares compounds with MEKK3 PB1 HTS; bead flow cytometry, Alexa488-MEK5 binding to MEKK2 WT; actives lie on both sides; binding response (% of control), % at 10 µM; hit rate 2.4% among 5,900; AID 1892; in the data active = binding response below about 16% or above about 210%; inactive = in between
# MEKK2mut-MEK5 = signal of MEK5 binding to mutant human MEKK2, retest | shares compounds with MEKK3 PB1 HTS | bead flow cytometry, Alexa488-MEK5 binding to MEKK2 mutant | percent response, % at 10 µM | hit rate 2% among 5,900; in the data active = percent response mostly above about 71%, no sharp cut-off; inactive = mostly below about 38%;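 also: higher means compound restores mutant binding toward wildtype level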
# MEKK3 confirm = MEKK3-MEK5 PB1 inhibition, single concentration confirmation. shares compounds with MEKK3 PB1 HTS. bead flow cytometry, Alexa488-MEK5 binding to MEKK3; stronger effect = lower value. binding response (% of control), % at 10 µM. hit rate 1.8% among 5,900;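 active = binding response below 72% of control, or above a set upper limit, though filed actives all read lower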;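 also: 100% = DMSO only wells and 0% = binding blocked by excess unlabeled MEK5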
# An asterisk follows results filed as active; · = no result given; [ ] = remark or other dose. Most compounds without a hit are left out; they make up all but 2.4% or so of the library.
SMILES,Pf gametocyte,MEKK2wt PB1 HTS,MEKK3 PB1 HTS,MEKK2mut PB1 HTS,Arbovirus inh,MEKK2wt confirm,MEKK2mut-MEK5,MEKK3 confirm
CCOC(=O)CN1C(=O)N[C@@H](c2ccco2)C(C(=O)OC)=C1C,·,104,105,4,·,·,·,·
CCCCN1CNC(=S)N(Cc2ccccc2)C1,-12,105,130*,0,-9,97,-7,102
COc1ccc(/C=C(/NC(=O)c2ccccc2)C(=O)N/N=C/c2sccc2C)cc1,-14,105,133*,1,-14,94,-6,98
CCCOC(=O)CC1C(=O)NCCN1C(=O)OC(C)(C)C (centres undefined),11,48,39*[inhibitor],-18,-4,103,-1,102
CNC(=O)CSc1nc2ccccc2c(=O)n1CCc1ccccc1,-3,108,103,4,·,·,·,·
c1ccc(C2CC(c3ccccc3)C(c3ccccc3)N2)cc1 (centres undefined),·,110,107,2,·,·,·,·
Cc1ccc(-c2ccc(SCC(=O)c3ccccc3)nn2)cc1,11,63*[inhibitor],95,13,-24,98,0,101
CCOC(=O)N1CCN(C(=O)C2CCN(C(=O)c3cc(OC)cc(OC)c3)CC2)CC1,2,103,142*,1,4,108,4,101
CCC(=O)N(Cc1cc(=O)[nH]c2ccccc12)c1ccc(C)cc1C,·,104,103,6,·,·,·,·
COCCNC(=O)C(OC(=O)c1ccco1)c1ccccc1Cl (centres undefined),20,108,107,4,·,·,·,·
O=C(CCl)Nc1cc(S(=O)(=O)N2CCCCCC2)ccc1Cl,1,100,130*,0,-8,107,2,106
COCCCN1C(=O)C(=O)/C(=C(/O)c2ccc(OC)cc2)C12C(=O)N(C)c1ccccc12 (centres undefined),·,-3.0*[inhibitor],1.0*[inhibitor],2,-4,104,4,101
CC(C)c1ccc(NC(=O)CNS(=O)(=O)c2ccc(F)cc2)cc1,10,98,90,-1,5,·,·,·
CN(C)/C=C1\NC(=S)N(c2ccccc2)C1=O,-13,100,104,9,2,·,·,·
CC1(c2ccc(OC(F)F)cc2)NC(=O)N(CC(=O)Nc2ccc(OC(F)F)cc2)C1=O (centres undefined),·,102,102,-2,·,·,·,·
CCOc1ccccc1NC(=O)CSc1nnc2ccc(-c3ccncc3)nn12,-12,98,103,-4,5,·,·,·
CN1CCN(CC(=O)N2CCn3c4c(c5cc(C6CCCCC6)ccc53)CCCC42)CC1 (centres undefined),·,253*,112,84*,-41,215*,62,108
Cc1cccc(C(=O)N2CCN(c3ncnc4c3cnn4-c3ccccc3)CC2)c1,-20,100,106,24*,1,97,-2,100
CC1(C)CC(=O)C=C(/C=C/c2ccccc2)C1,-47,·,·,·,·,·,·,·
CC1=C(C(=O)OC(C)C)C(C2CC=CCC2)NC(=O)N1 (centres undefined),·,-4.0*[inhibitor],0.0*[inhibitor],-40,6,103,10,105
CC(=O)c1c(C)[nH]c(C(=O)OCC(=O)Nc2ccc(Cl)c(S(=O)(=O)N(C)C)c2)c1C,-5,43*[inhibitor],38*[inhibitor],-32,·,106,10,108
Cc1c(Cl)cccc1NC(=O)CSc1nc2ncc(Cl)cc2[nH]1,·,102,102,-1,·,·,·,·
CCS(=O)(=O)N1N=C(c2cccs2)CC1c1cc2cc(C)ccc2nc1Cl (centres undefined),-9,-9.0*[inhibitor],96,5,·,93,-9,101
COc1cc(C(=O)N2CCN(Cc3ccc4c(c3)OCO4)CC2)cc(OC)c1OC,-11,102,99,28*,·,98,-1,102
O=C(O)c1ccc(/C=N/NC(=O)C(O)(c2ccccc2)c2ccccc2)cc1,1,103,101,0,·,·,·,·
SMILES,Pf gametocyte,MEKK2wt PB1 HTS,MEKK3 PB1 HTS,MEKK2mut PB1 HTS,Arbovirus inh,MEKK2wt confirm,MEKK2mut-MEK5,MEKK3 confirm
Cn1nc(C(C)(C)C)c([N+](=O)[O-])c1C(=O)N1CCCCCC1,·,101,98,-7,·,·,·,·
COc1ccc(C2c3ccc4ccccc4c3Oc3ncn(CCCN(C)C)c(=N)c32)cc1 (centres undefined),·,202*,111,51*,·,198,55,100
CCOc1cccc2sc(N(CCN(CC)CC)C(=O)c3ccc(S(=O)(=O)N4CCCCC4)cc3)nc12,3,128,103,16,-4,·,·,·
CN1CCc2c(sc(NC(=O)c3ccc4ccccc4c3)c2C(N)=O)C1,·,135*,106,19,·,151,23,108
CCc1c(C)nc(SCC(=O)N2CCCCC2CC)[nH]c1=O (centres undefined),-7,118,122,25,·,·,·,·
COc1ccc(C2=NOC(C)(c3nnc(-c4ccc(F)cc4)o3)C2)cc1 (centres undefined),·,96,81*[inhibitor],-2,·,97,-10,95
Cc1ccc(NC(=O)CSc2ccc(-c3ccc4c(c3)OCO4)nn2)cc1F,-2,101,132*,0,-22,107,10,109
N=c1c2ccccc2nnn1-c1cccc(C(F)(F)F)c1,9,79,91,-10,1,·,·,·
CC(C)(C)OC(=O)CC[C@@H](C(=O)N1CCN(C(=O)OC(C)(C)C)CC1)n1cc(C(Cc2ccc(O)cc2)NC(=O)OC(C)(C)C)nn1 (some centres undefined),-26,103,104,7,1,·,·,·
Cc1nc(Nc2nc(CSc3ccc(Cl)cc3)cc(=O)[nH]2)nc2ccccc12,-27,104,132*,0,-9,104,2,105
CCNc1oc(-c2cccc3ccccc23)nc1C#N,·,102,98,0,2,·,·,·
Cc1ccc(OCC(=O)NCc2cccs2)c([N+](=O)[O-])n1,·,99,101,-2,3,·,·,·
COc1ccc(OC)c(-c2csc(NC(=O)CSc3ccc([N+](=O)[O-])cc3)n2)c1,-34,110,141*,0,6,103,-3,102
O=C(O)c1cccc(Nc2nc(-c3cc4ccccc4oc3=O)cs2)c1,4,109,107,2,·,·,·,·
O=C(NC1CCCC1)C(c1ccccc1)N(Cc1cccnc1)C(=O)Cc1cccs1 (centres undefined),6,100,98,-1,3,·,·,·
COc1ccc(NC2SC(=O)N(C)C2=O)cc1 (centres undefined),-1,92,94,-9,-20,·,·,·
N#CCCN(Cc1ccncc1)C(=S)NC1CC2C=CC1C2 (centres undefined),2,55,47*[inhibitor],-53,·,103,3,102
CCOc1ccc(N(CC(=O)Nc2cccc(F)c2)S(=O)(=O)c2c(C)noc2C)cc1,·,107,102,2,-2,·,·,·
N#C/C(=C\c1cn(CCOc2ccccc2)c2ccccc12)C(=O)NCc1ccco1,3,93,100,-1,1,·,·,·
